A selection: hits, their analogues and other compounds. The true share with any hit is near 15%.
Pf growth 96h: inhibits malaria parasite growth, 96 h. Potency, µM (highest dose often 28.7 µM), for the others: at the highest dose activity change, negative = inhibition, usual class: inhibitors. 320,000 compounds, 6.9% hits. P. falciparum luciferase reporter growth, 96 h. AID 504834; further: potency means the concentration at half of the fitted maximal effect; on the % scale 0 is the no-effect control and ±100 the full control effect
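Cell-based qHTS: luciferase-tagged P. falciparum in erythrocytes (2% hematocrit, 0.05% parasitemia final) incubated with compounds for 96 hours, 37 C, 5% CO2; luciferase detection reagent then added and luminescence measured.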
Pf growth 48h: inhibits P. falciparum growth in the first generation, 48 h; P. falciparum luciferase growth in erythrocytes, 48 h; Potency, µM (top dose mostly 28.7 µM), for inactives: at the highest dose activity change, negative = inhibition, most hits filed as inhibitors; 310,000 compounds, 5.9% hits; further: potency means the concentration at half of the fitted maximal effect; on the % scale 0 is the no-effect control and ±100 the full control effect
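Compounds are pin-transferred into medium, infected erythrocytes (2% hematocrit, 0.1% parasitemia final) are added, and plates sit one parasite generation at 37 C in 5% CO2. Detection reagent is then added and luminescence measured.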
HCMV inh: inhibitors of human cytomegalovirus; AID 1259415; 410,000 compounds, 4.5% hits; HFF cells, HCMV-luciferase reporter, 72 h; stronger effect = lower value; activity change, negative = inhibition, % at 57.5 µM; in the data active means activity change below about -60%; inconclusive means no clear call, values can overlap the other calls; inactive means above about -39%; further: on the % scale 0 is the no-effect control and ±100 the full control effect
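Inhibition of viral replication was scored as loss of reporter luminescence in HFFs infected with HCMV-luciferase (MOI 1 PFU/cell) for 72 h; compounds tested at 2 doses, normalized to buffer and Salinomycin controls.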
Sm TGR inh: S. mansoni TGR enzyme inhibition; Q962Y6; purified TGR, DTNB reduction, TNB absorbance 405 nm; Potency, µM (titrated, usually from 114 µM), inactives show at the highest dose activity change, negative = inhibition, usual class: inhibitors; 360,000 compounds, 3% hits; AID 485364; further: potency means the concentration at half of the fitted maximal effect; on the % scale 0 is the no-effect control and ±100 the full control effect; nearly all actives have a fitted effect of over 60% in size
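TGR 20 nM + NADPH 100 uM (dispensed conc.), cpd preinc 15 min RT; start with NADPH (500 uM addition) then DTNB (15 mM addition). Kinetic TNB absorbance, 405 nm filter. Four-parameter Hill fit across titration.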
SARS PLpro yeast: blocks SARS-CoV papain-like protease in a yeast assay; S. cerevisiae expressing SARS-CoV PLpro, growth rescue; AID 485353; Potency, µM (series often up to 32.9 µM), for inactives: at the top dose activity, positive = growth rescue, actives largely listed as activators; 330,000 compounds, 0.19% hits; calls by dose curve; further: potency means the concentration at half of the fitted maximal effect; 0% is about no effect; nearly all actives have a fitted effect of over 55% in size
HCV inhibitor: blocks hepatitis C virus | Huh7.5.1 HCVcc-Cre infection, luciferase reporter, 44 h | Potency, µM (highest dose often 41.8 µM), for the others: at the highest dose activity change, negative = inhibition, hits mostly inhibitors | 340,000 compounds, 3.4% hits | AID 651820; further: potency means the concentration at half of the fitted maximal effect; on the % scale 0 is the no-effect control and ±100 the full control effect
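Seed cells (1,000/well) for 4 h; treat with compound and infect with HCVcc-Cre, moi about 0.5. Incubate 44 h, then detect luciferase activity.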
The depositor's hits bear a star; ! = a repeat was not active; [ ] = dose if it differs, or a comment. Unless noted, the call rests on the fitted dose curve; in most records, active means well fitted curve in the direction sought with a large enough effect; inconclusive means small, poorly fitted or top-dose-only effect, or another doubt; inactive means no such curve, though single readings can be large; an effect the other way counts as inactive or inconclusive.

Results for O=c1[nH]c(C2CCCN(S(=O)(=O)c3cccc(F)c3)C2)nc2c1nnn2Cc1ccccc1 (configuration not stated) ?
Pf growth 96h: inconclusive; Pf growth 48h: 7.38µM*; HCMV inh: -28.1; Sm TGR inh: 1.9%; SARS PLpro yeast: 2.7%; HCV inhibitor: 7.9%

What do the screens show for `Cn1c(=O)c2c(-c3ccccc3)n(CCCN3CCOCC3)cc2n(C)c1=O`?
Pf growth 48h: -20.0%; HCMV inh: -31.5; Sm TGR inh: -24.3%; SARS PLpro yeast: 1.1%; HCV inhibitor: 7.7%

Results for COc1ccc(-c2cc(C(=O)Nc3ccc(S(=O)(=O)Nc4onc(C)c4C)cc3)c3ccccc3n2)cc1 ?
Pf growth 96h: inconclusive; Pf growth 48h: 11.7µM*; HCMV inh: 27.8; Sm TGR inh: -8.2%; SARS PLpro yeast: 0.4%; HCV inhibitor: 34.9%

How did CCOc1ccc(NS(=O)(=O)c2ccc(NC(=O)N3CCCC3)cc2)cc1 do in these assays?
HCMV inh: 14.1; Sm TGR inh: -1.5%

What do the screens show for `Cc1c(C(=N)C(C#N)C#N)c(=N)oc2c1ccc1ccccc12`?
Pf growth 96h: 33.5%; Pf growth 48h: 60.8%; HCMV inh: -74.8*; Sm TGR inh: -23.8%; SARS PLpro yeast: -1.2%; HCV inhibitor: -21.8%

How did Cc1cc(C)c2cc(CN(Cc3nnnn3C3CCCCC3)CC3CCCO3)c(=O)[nH]c2c1 (configuration not stated) do in these assays?
Pf growth 96h: 4.4%[5.75 µM]; Pf growth 48h: 13.1µM*; HCMV inh: -24.9; Sm TGR inh: -4.1%; SARS PLpro yeast: 0.9%; HCV inhibitor: inconclusive

What do the screens show for `CCc1ccc(S(=O)(=O)NCCc2csc3nc(-c4ccccc4)nn23)s1`?
HCMV inh: -78.9*; Sm TGR inh: 5.1%

How did N=c1n(CC(=O)c2ccc([N+](=O)[O-])cc2)c2ccccc2n1Cc1ccc(Cl)cc1 do in these assays?
Pf growth 96h: inconclusive; Pf growth 48h: inconclusive; HCMV inh: -12.9; Sm TGR inh: -3.7%; SARS PLpro yeast: 3.5%; HCV inhibitor: -8.2%

Results for Cc1cc(-c2ccc(C)c(S(=O)(=O)NCc3cccc(Br)c3)c2)on1 ?
Pf growth 96h: 74.1%; Pf growth 48h: inconclusive; HCMV inh: -63.2*!; Sm TGR inh: 3.1%; SARS PLpro yeast: -9.8%; HCV inhibitor: -23.9%

What do the screens show for `CCN1CCN(c2ccc(S(=O)(=O)N3CCCCC3)cc2NC(=O)c2cccc(OC(F)F)c2)CC1`?
Pf growth 96h: 10.4µM*; Pf growth 48h: inconclusive; HCMV inh: -7.2; Sm TGR inh: 1.6%; SARS PLpro yeast: -7.1%; HCV inhibitor: inconclusive

Results for CCc1ccc2occ(CC(=O)Nc3nnc(C)s3)c2c1 ?
HCMV inh: 14.3; Sm TGR inh: -1.4%

What do the screens show for `Cc1cc(NC(=O)CCC(=O)N(c2cccnc2)C(C(=O)NC2CCCC2)c2ccccc2)no1` (configuration not stated)?
Pf growth 96h: 29.2%; Pf growth 48h: -19.6%; HCMV inh: -29.0; Sm TGR inh: 1.9%; SARS PLpro yeast: 1.3%; HCV inhibitor: 1.4%

Results for COc1ccc(Cl)cc1NC(=O)CN(C)CC(=O)Nc1cccc(S(=O)(=O)N2CCCC2)c1 ?
Pf growth 96h: 3.29µM*; Pf growth 48h: inconclusive; HCMV inh: -34.6; Sm TGR inh: 2.6%; SARS PLpro yeast: 0.1%; HCV inhibitor: inconclusive

What do the screens show for `CN1N=C(C(=O)Nc2ccc3c(c2)CCC3)CCC1=O`?
Pf growth 96h: 121.0%; Pf growth 48h: 70.1%; HCMV inh: 10.1; Sm TGR inh: -1.2%; SARS PLpro yeast: -1.0%; HCV inhibitor: -18.6%

Results for Cc1ccc(S(=O)(=O)N2CCCC2)cc1C(=O)NCc1ccccc1CN1CCCC1 ?
Pf growth 96h: inconclusive; Pf growth 48h: -29.1%; HCMV inh: 8.6; Sm TGR inh: -14.2%; SARS PLpro yeast: -7.9%; HCV inhibitor: 0.6%

What do the screens show for `CCN(CC)CCCNC1=C(Cl)C(=O)c2ccccc2C1=O`?
Pf growth 96h: inconclusive; Pf growth 48h: inconclusive; HCMV inh: -93.9*; Sm TGR inh: 35.5µM*; SARS PLpro yeast: -1.4%; HCV inhibitor: 3.16µM*

How did Cc1ccccc1NS(=O)(=O)c1cc(C(=O)Nc2ccccc2-c2ccccc2)ccc1Cl do in these assays?
Pf growth 96h: -15.9%; Pf growth 48h: inconclusive; HCMV inh: 7.9; Sm TGR inh: -7.8%; SARS PLpro yeast: -9.7%; HCV inhibitor: 11.2µM*

How did CCOC(=O)c1c(-c2cccs2)csc1NC(=O)C(C)(C)C do in these assays?
Pf growth 48h: 13.1µM*; HCMV inh: -26.4; Sm TGR inh: -11.4%; SARS PLpro yeast: -35.0%; HCV inhibitor: inconclusive

Results for Cc1c(C(=O)NCc2cccc(Br)c2)oc2ccc3c(c12)C(=O)CC(C)(C)O3 ?
HCMV inh: 58.1; Sm TGR inh: 3.3%

What do the screens show for `O=C1NC[C@H](Cc2ccccc2)N(C[C@H]2CCCN2C[C@H](Cc2ccccc2)N2C[C@H](Cc3ccc(O)cc3)N(CCc3ccccc3)C(=O)C2=O)C1=O`?
HCMV inh: -72.6*; HCV inhibitor: 3.9%

Results for CCOc1ccc2cc(C3CC(c4ccco4)=NN3S(=O)(=O)c3ccccc3)c(Cl)nc2c1 (configuration not stated) ?
Pf growth 96h: 13.1µM*; Pf growth 48h: 14.7µM*; HCMV inh: 17.5; Sm TGR inh: -3.4%; SARS PLpro yeast: 16.6%; HCV inhibitor: -25.8%

Results for COc1ccccc1CNc1ccc(N2CCOCC2)c(C(=O)O)c1 ?
Pf growth 96h: 13.1µM*; Pf growth 48h: 13.2%; HCMV inh: 31.3; Sm TGR inh: 2.0%; SARS PLpro yeast: 8.3%; HCV inhibitor: 17.8%

Results for c1ccc2c(SCc3cn4ccccc4n3)nncc2c1 ?
Pf growth 96h: -8.2%; Pf growth 48h: 34.9%; HCMV inh: -60.5*; Sm TGR inh: -11.2%; SARS PLpro yeast: -2.2%; HCV inhibitor: 8.3%

What do the screens show for `CCOC(=O)C1(C(N)=O)OC1(c1ccc(Cl)cc1)c1ccccc1Cl` (configuration not stated)?
HCMV inh: -15.1; HCV inhibitor: 6.6%

What do the screens show for `CN(C)c1ccc(/C=C2\CCCCC2=O)cc1`?
Pf growth 96h: 321.5%; Pf growth 48h: 231.1%; HCMV inh: 7.4; Sm TGR inh: -1.2%; SARS PLpro yeast: -16.1%; HCV inhibitor: 13.6%

What do the screens show for `CCOC(=O)CNC(=S)N(CCCN1CCN(C)CC1)Cc1cccs1`?
Pf growth 96h: 28.1%; Pf growth 48h: 5.0%; HCMV inh: 7.5; Sm TGR inh: -4.1%; SARS PLpro yeast: 0.9%; HCV inhibitor: 13.9%

From PubChem
